Compound activity as filed in PubChem BioAssay.
U2OS ROS induce – inducers of reactive oxygen species in cancer cells. 46,000 tested, 2% active. ROS induction (% of piperlongumine), % at 10 µM. U2OS ROS induction, H2DCF-DA fluorescence; in the data active = ROS induction above about 79%, passing the limit was not always enough
NOMO-1 viab – STK33 inhibitor candidate reducing NOMO-1 cell viability; 37,000 tested, 7.5% active; inhibition, % (no concentration beside the values); NOMO-1 AML viability, CellTiter-Glo luminescence, 72 h; AID 2330; in the data active = inhibition above about 80%
A number is an active result; i = inactive; ? = inconclusive; nt = no result given. Many of the other results were omitted from the sample, so hits are more common in it than they were.

SMILES	U2OS ROS induce	NOMO-1 viab
COc1ccc(OC)c(NC(=O)COc2ccc(F)cc2)c1	nt	i
C[C@@H]1CN([C@H](C)CO)C(=O)Cc2cc(NC(=O)C3CC3)ccc2O[C@@H]1CN(C)Cc1ccc(C(=O)Nc2ccccc2N)cc1	i	i
C[C@@H]1CN([C@H](C)CO)C(=O)c2cc(NS(=O)(=O)c3cn(C)cn3)ccc2O[C@H]1CN(C)S(=O)(=O)c1cccs1	i	i
CCOC(=O)c1ncoc1-c1ccc(Cl)cc1Cl	i	nt
C[C@@H]1CN([C@H](C)CO)C(=O)c2cccc(NC(=O)Nc3ccc(C(F)(F)F)cc3)c2O[C@@H]1CN(C)Cc1ccncc1	i	i
COc1ccc(NC(=O)Nc2ccc3c(c2)CC(=O)N([C@@H](C)CO)C[C@@H](C)[C@@H](CN(C)C(=O)NC2CCCCC2)O3)cc1	i	i
C[C@@H]1CN([C@@H](C)CO)C(=O)Cc2cc(NC(=O)CCC(F)(F)F)ccc2O[C@@H]1CN(C)CC1CCCCC1	i	i
C[C@H](CO)N1C[C@H](C)[C@@H](CN(C)C(=O)Nc2ccc(C(F)(F)F)cc2)Oc2c(NC(=O)c3nc4ccccc4s3)cccc2C1=O	i	i
C[C@@H]1CN([C@@H](C)CO)C(=O)c2cc(N(C)C)ccc2O[C@@H]1CN(C)S(=O)(=O)c1ccccc1	i	i
Cc1cc(-c2onc(C)c2C(=O)NC(=O)Nc2ccccc2)no1	i	nt
Cc1noc(C)c1S(=O)(=O)N(C)C[C@@H]1Oc2c(NC(=O)c3ccc(-c4nccs4)cc3)cccc2C(=O)N([C@H](C)CO)C[C@@H]1C	i	i
Cc1c(NC(=O)CSc2nc3c(c(C(F)(F)F)n2)CCc2ccccc2-3)c(=O)n(-c2ccccc2)n1C	i	i
O=C(N/N=C/c1ccc(O)cc1O)c1ccccn1	i	nt
O=C(NO)c1ccc(C(=O)N/N=C/c2cccnc2Cl)cc1	i	nt
CC12CCC3c4ccc(OC(=O)c5ccccc5)cc4CCC3C1CCC2O (stereo not drawn)	i	i
Cn1c(=O)c2nc(-c3ccccc3I)oc2c2ccccc21	i	nt
COc1ccccc1CCNC(=O)c1cc(-c2ccccn2)nc2c(C)c(Cl)ccc12	nt	101
O=C(O)COc1ccc2occ(C(=O)c3ccccc3)c2c1	i	i
Cc1cc(C(=O)Nc2cccc3c2O[C@@H](CN(C)S(=O)(=O)c2ccc(Cl)cc2)[C@@H](C)CN([C@@H](C)CO)C3=O)n(C)n1	i	i
O=C(CS(=O)c1ccc(C(F)(F)F)cc1[N+](=O)[O-])Oc1ccc(Cl)cc1 (stereo not drawn)	i	109.7
C[C@H](CO)N1C[C@H](C)[C@H](CN(C)Cc2ccc(Cl)c(Cl)c2)Oc2c(NC(=O)c3nc4ccccc4s3)cccc2C1=O	i	104.3
C[C@@H]1CCCCO[C@H](CN(C)Cc2ccc(C(F)(F)F)cc2)[C@@H](C)CN([C@H](C)CO)C(=O)c2cc(NC(=O)Nc3ccccc3)ccc2O1	137	i
C[C@H](CO)N1C[C@H](C)[C@H](CN(C)Cc2ccc(C(=O)Nc3ccccc3N)cc2)Oc2c(NC(=O)Nc3ccc4c(c3)OCO4)cccc2C1=O	i	?
CC1(C)CC[C@@]2(C(=O)O[C@@H]3O[C@H](CO)[C@@H](O)[C@H](O)[C@H]3O)C(C1)C1=CCC3[C@@]4(C)CC[C@@H](O[C@@H]5O[C@H](CO)[C@@H](O)[C@H](O)[C@H]5O[C@@H]5O[C@H](CO)[C@@H](O)[C@H](O)[C@H]5O)C(C)(C)C4CC[C@@]3(C)[C@]1(C)C[C@H]2O (stereo partly drawn)	i	i
COC(=O)c1cc(NC(=O)CSc2nnc(N)s2)ccc1Cl	i	109.8
SMILES	U2OS ROS induce	NOMO-1 viab
Cc1c(-n2c(/C=C\c3ccc([N+](=O)[O-])o3)nc3ccccc3c2=O)c(=O)n(-c2ccccc2)n1C	nt	115
C=C1C(=O)O[C@H]2[C@H]1[C@@H](OC(=O)/C(C)=C\C)C[C@]1(C)O[C@@H]1[C@H]1O[C@H]1C(=C)[C@H]2O	i	121
COC(=O)COc1ccc2c(=O)c(-c3ccc(Cl)cc3)coc2c1	i	i
C[C@H]1CN([C@@H](C)CO)C(=O)Cc2cc(NC(=O)Nc3ccc(C(F)(F)F)cc3)ccc2O[C@@H]1CN(C)CC1CCCCC1	i	125
Cc1ccc(N(C(C)C(=O)Nc2ccc(Oc3ccccc3)cc2)S(C)(=O)=O)cc1 (stereo not drawn)	i	i
O=C(CSc1nnnn1-c1ccc(Cl)cc1)Nc1cccc2ccccc12	nt	i
O=C1CCC(c2ccccc2)C(=O)C1C(=O)c1ccc(Cl)cc1Cl (stereo not drawn)	i	i
CCCCCCCCC[C@@H](O)CC(=O)CCc1ccc(O)c(OC)c1	i	92
O=C(NCc1ccccc1)C(=O)C1C(=O)Nc2ccccc21 (stereo not drawn)	i	nt
C[C@]12CCC3c4ccc(O)cc4CC[C@H]3C1CC[C@H]2O (stereo partly drawn)	i	96.4
O=C(O)c1ccccc1C(=O)N1CCc2ccccc21	i	nt
C[C@@H]1CN([C@H](C)CO)C(=O)c2cc(NC(=O)C3CCCCC3)ccc2O[C@@H]1CN(C)C	i	i
Cc1ccc(S(=O)(=O)N(C)C[C@H]2Oc3ccc(NC(=O)Nc4ccc(C(F)(F)F)cc4)cc3C(=O)N([C@H](C)CO)C[C@@H]2C)cc1	i	126
Cc1cc(C)c(NC(=O)CCNC2CCCCC2)c(C)c1	i	i
Cc1ccc(S(=O)(=O)Nc2cccc3c2O[C@@H](CN(C)Cc2ccc(C(=O)Nc4ccccc4N)cc2)[C@H](C)CN([C@H](C)CO)C3=O)cc1	i	i
Cc1noc(C)c1NC(=O)N(C)C[C@H]1Oc2c(NS(=O)(=O)c3cccs3)cccc2C(=O)N([C@@H](C)CO)C[C@H]1C	i	i
